Measured values from PubChem BioAssay (NCI).
Compounds without any hit were thinned out: in the full panel of roughly 83,000, 20% have a hit.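 Each cell line was grown in a 96-well plate and treated with one concentration of compound for 48 hours. Values below 10 were considered active.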 A number with no mark means an inactive call. Calls of active or inactive are those of the source.

Tests used:
Experiment in all cases: NCI-60 one-dose screen, 48 h (100 = growth as untreated, 0 = no growth, -100 = all killed)
Details in all cases: 10 µM unless noted
[1] = system: DU-145 prostate
[2] = system: K-562 leukemia
[3] = system: MALME-3M melanoma
[4] = system: MDA-MB-231 breast
[5] = system: RXF 393 renal
[6] = system: SF-268 CNS
[7] = system: SF-295 CNS
[8] = system: SF-539 CNS
[9] = system: UACC-257 melanoma
[10] = system: M14 melanoma
[11] = system: HCT-15 colon
[12] = system: HT29 colon
[13] = system: SNB-75 CNS
[14] = system: SNB-19 CNS
[15] = system: U251 CNS
[16] = system: PC-3 prostate
[17] = system: SK-MEL-5 melanoma
[18] = system: UACC-62 melanoma
[19] = system: LOX IMVI melanoma
[20] = system: SK-MEL-28 melanoma

## O=C(O)Cn1ccc2ccccc21
[1]
  growth: 119%
[2]
  growth: 93.4%
[3]
  growth: 96.7%
[4]
  growth: 88.8%
[5]
  growth: 114%
[6]
  growth: 115%
[7]
  growth: 113%
[8]
  growth: 92.8%
[9]
  growth: 113%
[10]
  growth: 93.2%
[11]
  growth: 111%
[12]
  growth: 106%
[13]
  growth: 91.1%
[14]
  growth: 98.9%
[15]
  growth: 108%
[16]
  growth: 101%
[17]
  growth: 98.7%
[18]
  growth: 104%
[19]
  growth: 91.8%
[20]
  growth: 134%

## COc1ccc(/C=C(/C(=O)N2CCN(c3ccccc3)CC2)c2cc(OC)c(OC)c(OC)c2)cc1N
[1]
  growth: 15.2%
[2]
  growth: 6.11% (active)
[3]
  growth: 66.3%
[4]
  growth: 22.1%
[5]
  growth: -1.82% (active)
[6]
  growth: 46.6%
[7]
  growth: 7.2% (active)
[8]
  growth: -17.4% (active)
[9]
  growth: 69.2%
[10]
  growth: 1.47% (active)
[11]
  growth: 14.6%
[12]
  growth: 7.35% (active)
[13]
  growth: 53.3%
[14]
  growth: 24.5%
[15]
  growth: 14.5%
[16]
  growth: 26.7%
[17]
  growth: 7.37% (active)
[18]
  growth: 27.9%
[19]
  growth: 27.2%
[20]
  growth: 64%

## Cc1cc(C)c2c(n1)sc1c(Nc3ccc(O)cc3)ncnc12
[1]
  growth: 21.3%
[2]
  growth: 45.1%
[3]
  growth: 63.9%
[4]
  growth: 59%
[5]
  growth: 32%
[6]
  growth: 19.3%
[7]
  growth: 18.3%
[8]
  growth: 3.84% (active)
[9]
  growth: 38.7%
[10]
  growth: -21.5% (active)
[11]
  growth: 51.7%
[12]
  growth: 40%
[13]
  growth: 50.4%
[14]
  growth: 31%
[15]
  growth: 26.6%
[16]
  growth: 47.2%
[17]
  growth: 25.6%
[18]
  growth: 16.1%
[19]
  growth: 13.1%
[20]
  growth: 77.7%

## Cc1nc2ccc(Nc3nc(N4CCOCC4)nc(N4CCN(C)CC4)n3)cc2n1Cc1ccccc1
[1]
  growth: 98.4%
[2]
  growth: 29.3%
[3]
  growth: 65.7%
[4]
  growth: 68.5%
[5]
  growth: 61.1%
[6]
  growth: 68.8%
[7]
  growth: 90.1%
[8]
  growth: 76.5%
[9]
  growth: 82.5%
[10]
  growth: 83.4%
[11]
  growth: 87.4%
[12]
  growth: 53%
[13]
  growth: 62.4%
[14]
  growth: 112%
[15]
  growth: 73.5%
[16]
  growth: 90%
[17]
  growth: 71.4%
[18]
  growth: 107%
[19]
  growth: 74.7%
[20]
  growth: 64.1%

## Clc1ccc2c(c1)-n1cccc1C(c1ccc3ccccc3c1)=NC2
[1]
  growth: 115%
[2]
  growth: 49.4%
[3]
  growth: 97.8%
[4]
  growth: 120%
[5]
  growth: 96.1%
[6]
  growth: 109%
[7]
  growth: 80.6%
[8]
  growth: 103%
[9]
  growth: 100%
[10]
  growth: 87.8%
[11]
  growth: 77.2%
[12]
  growth: 74.1%
[13]
  growth: 83.2%
[14]
  growth: 79.1%
[15]
  growth: 95.6%
[16]
  growth: 79.8%
[17]
  growth: 95.8%
[18]
  growth: 78.3%
[19]
  growth: 112%
[20]
  growth: 100%

## CC(=O)c1cc(C(=O)c2ccc3c(c2)Sc2ccccc2N3)c2c(C)cccn12
[1]
  growth: 13.9%
[2]
  growth: 7.8% (active)
[3]
  growth: 62.3%
[4]
  growth: 19.7%
[5]
  growth: -7.81% (active)
[6]
  growth: 28.4%
[7]
  growth: 4.09% (active)
[8]
  growth: -28.4% (active)
[9]
  growth: 77%
[10]
  growth: 16.9%
[11]
  growth: 15.8%
[12]
  growth: 12%
[13]
  growth: 24.3%
[14]
  growth: 33.8%
[15]
  growth: 13.6%
[16]
  growth: 26.8%
[17]
  growth: 8.21% (active)
[18]
  growth: 26.3%
[19]
  growth: 14.1%
[20]
  growth: 62.5%

## COc1cc(/C=C/c2ccc3c(Br)cc(Br)c(O)c3n2)ccc1O
[1]
  growth: 42.2%
[2]
  growth: -44.5% (active)
[3]
  growth: 53.7%
[4]
  growth: 53%
[5]
  growth: 1.71% (active)
[6]
  growth: 22.8%
[7]
  growth: 27.4%
[8]
  growth: 21.5%
[9]
  growth: 25.1%
[10]
  growth: 27.1%
[11]
  growth: 27.6%
[12]
  growth: 36.7%
[13]
  growth: 36.5%
[14]
  growth: 23.4%
[15]
  growth: 16.4%
[16]
  growth: 12.9%
[17]
  growth: 27.5%
[18]
  growth: 10%
[19]
  growth: 29.5%
[20]
  growth: 23.3%

## COc1cc(C2CC(c3ccc(Nc4ccnc5cc(Cl)ccc45)cc3)=NN2c2ccccc2)cc(OC)c1OC (stereo not given)
[1]
  growth: 79.1%
[2]
  growth: 19.1%
[3]
  growth: 45.6%
[4]
  growth: 77.5%
[5]
  growth: 76.3%
[6]
  growth: 70.6%
[7]
  growth: 57.7%
[8]
  growth: 77%
[9]
  growth: 84.7%
[10]
  growth: 55.5%
[11]
  growth: 45.5%
[12]
  growth: 44.2%
[13]
  growth: 72.6%
[14]
  growth: 79.7%
[15]
  growth: 60.5%
[16]
  growth: 60.8%
[17]
  growth: 49.5%
[18]
  growth: 49.9%
[19]
  growth: 58.7%
[20]
  growth: 79.1%

## COc1ccc(/C(=C\c2cc(OC)c(OC)c(OC)c2)C(=O)N2CCN(c3ccccc3)CC2)cc1O
[1]
  growth: 115%
[2]
  growth: 104%
[3]
  growth: 104%
[4]
  growth: 95.1%
[5]
  growth: 98.2%
[6]
  growth: 101%
[7]
  growth: 96.2%
[8]
  growth: 92.1%
[9]
  growth: 93.1%
[10]
  growth: 105%
[11]
  growth: 97.2%
[12]
  growth: 101%
[13]
  growth: 77.4%
[14]
  growth: 97.6%
[15]
  growth: 96.3%
[16]
  growth: 84.4%
[17]
  growth: 97.1%
[18]
  growth: 88.4%
[19]
  growth: 94%
[20]
  growth: 105%

## COc1cc(C2CC(c3cccc(Nc4ccnc5cc(Cl)ccc45)c3)=NN2c2ccc(Cl)cc2)cc(OC)c1OC (stereo not given)
[1]
  growth: 75.1%
[2]
  growth: 11.2%
[3]
  growth: 44.5%
[4]
  growth: 67%
[5]
  growth: 62.1%
[6]
  growth: 51.9%
[7]
  growth: 3.25% (active)
[8]
  growth: 43.3%
[9]
  growth: 57.1%
[10]
  growth: 25.4%
[11]
  growth: 54.2%
[12]
  growth: 76%
[13]
  growth: 62.4%
[14]
  growth: 85.9%
[15]
  growth: 75.2%
[16]
  growth: 51%
[17]
  growth: 34.2%
[18]
  growth: 9.05% (active)
[19]
  growth: 43.5%
[20]
  growth: 51.4%

## N#Cc1ccc(NC(=O)Nc2nc3ccc(OC(F)(F)F)cc3s2)cc1
[1]
  growth: 23.1%
[2]
  growth: 1.23% (active)
[3]
  growth: -7.94% (active)
[4]
  growth: -18.4% (active)
[5]
  growth: 21.9%
[6]
  growth: 21.1%
[7]
  growth: -25.8% (active)
[8]
  growth: 7.97% (active)
[9]
  growth: -20.7% (active)
[10]
  growth: 5.97% (active)
[11]
  growth: 0.568% (active)
[12]
  growth: -3.66% (active)
[13]
  growth: -8.15% (active)
[14]
  growth: 15.1%
[15]
  growth: 4.34% (active)
[16]
  growth: 2.88% (active)
[17]
  growth: -53.3% (active)
[18]
  growth: 2.82% (active)
[19]
  growth: 1.35% (active)
[20]
  growth: 19.3%

## CNC(=O)c1cc(Oc2ccc(NC(=O)c3nc(S(C)(=O)=O)n(C)c3-c3ccc(F)cc3)cc2)ccn1
[1]
  growth: 56.9%
[2]
  growth: 61%
[3]
  growth: 77.5%
[4]
  growth: 83%
[5]
  growth: 58.4%
[6]
  growth: 70.4%
[7]
  growth: 70.2%
[8]
  growth: 85.6%
[9]
  growth: 96.4%
[10]
  growth: 50.4%
[11]
  growth: 57.8%
[12]
  growth: 71.9%
[13]
  growth: 43%
[14]
  growth: 85%
[15]
  growth: 76.1%
[16]
  growth: 64.1%
[17]
  growth: 73.8%
[18]
  growth: 62%
[19]
  growth: 62.4%
[20]
  growth: 95.7%

## CCOC(=O)C1=C(C)NC(SCc2nnc(-c3ccc(Cl)cc3)o2)=NC1c1ccc(Br)cc1 (stereo not given)
[1]
  growth: 84.3%
[2]
  growth: 60.7%
[3]
  growth: 83.1%
[4]
  growth: 59.8%
[5]
  growth: 75%
[6]
  growth: 86.6%
[7]
  growth: 73.6%
[8]
  growth: 88.7%
[9]
  growth: 73%
[10]
  growth: 74%
[11]
  growth: 65.1%
[12]
  growth: 78.7%
[13]
  growth: 67.7%
[14]
  growth: 72%
[15]
  growth: 65.7%
[16]
  growth: 48.8%
[17]
  growth: 51.4%
[18]
  growth: 55.3%
[19]
  growth: 75%
[20]
  growth: 81.3%

## O=c1cc(N2CCOCC2)oc2c(-c3ccc4c(c3)OCCO4)csc12
[1]
  growth: 22.8%
[2]
  growth: 25.6%
[3]
  growth: -3.44% (active)
[4]
  growth: 20.3%
[5]
  growth: -22.5% (active)
[6]
  growth: 29.8%
[7]
  growth: 0.878% (active)
[8]
  growth: 3.65% (active)
[9]
  growth: 18.6%
[10]
  growth: 12.3%
[11]
  growth: 16.9%
[12]
  growth: 10.8%
[13]
  growth: -16.6% (active)
[14]
  growth: 25.6%
[15]
  growth: 31.2%
[16]
  growth: 21.8%
[17]
  growth: -7.05% (active)
[18]
  growth: -1.9% (active)
[19]
  growth: 10.3%
[20]
  growth: 22.3%

## COc1cccc(OCC(O)CN2CCN(c3ccccc3)CC2)c1 (stereo not given)
[1]
  growth: 116%
[2]
  growth: 92.4%
[3]
  growth: 145%
[4]
  growth: 108%
[5]
  growth: 163%
[6]
  growth: 106%
[7]
  growth: 113%
[8]
  growth: 100%
[9]
  growth: 134%
[10]
  growth: 104%
[11]
  growth: 117%
[12]
  growth: 103%
[13]
  growth: 96.5%
[14]
  growth: 105%
[15]
  growth: 108%
[16]
  growth: 109%
[17]
  growth: 108%
[18]
  growth: 94.3%
[19]
  growth: 104%
[20]
  growth: 81.4%
